Source: PubChem
MITF inh = MITF inhibitors, primary screen, biochemical, AlphaScreen, human; inhibition, % at 2.6 µM; AID 1259374, 2018; hit rate 0.91% among 650,000; AlphaScreen MITF homodimerization, bead proximity signal; in the data active = inhibition above about 50%
FBW7 activator = FBW7 E3 ligase activators, primary screen, biochemical, AlphaScreen, human | F-box/WD repeat-containing protein 7 (Homo sapiens), Q969H0 | AlphaScreen FBW7–phospho-cyclin E peptide binding, activator screen | normalized activity (activation), % at 26.1 µM | hit rate 0.13% among 650,000 | AID 1259310, 2017; in the data active = normalized activity above about 1.9%;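 note: purified mutant Fbw7 with reduced substrate affinity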
GPR151 ag = activators of human GPR151, primary screen, cell-based, PathHunter beta-arrestin, luminescence; G-protein coupled receptor 151 (Homo sapiens), Q8TDV0; PathHunter beta-arrestin GPR151 cells; activation, % at 11.2 µM; hit rate 1% among 650,000; in the data active = activation above about 4.9%
TEAD-YAP inh = TEAD-YAP interaction inhibition, primary screen, TEAD-YAP interaction inhibitor project, luminescence, HEK-TIYL cells. TEAD-Gal4/YAP UAS-luciferase luminescence. inhibition, % at 9.12 µM. hit rate 1.4% among 640,000; in the data active = inhibition above about 32%
GPR151 confirm = GPR151 activators, triplicate retest, confirmation, cell-based, PathHunter beta-arrestin, luminescence; shares compounds with GPR151 ag; GPR151 PathHunter beta-arrestin cells, 90 min; % of EA-reagent control over plate median; activation, % at 11.2 µM; 6,700 tested, under 10 active; AID 1508609, 2020;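 active = mean percent activation across replicates above the confirmation screen cutoff of 4.91%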
GPR119 counter = GPR119 activators in beta-arrestin cells, counter-screen for GPR151 activator project, cell-based, PathHunter beta-arrestin, luminescence, triplicate; hit rate 0.3% among 6,700; AID 1508611, 2020; 90 min; 0 = compound-well median, 100 = enzyme-acceptor control; shares compounds with GPR151 ag; activation, % at 11.2 µM;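 active = mean percent activation in the counterscreen above 29.09%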;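 note: counterscreen on off-target GPR119 to flag nonselective hits from the GPR151 activator screen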
Target sequence (Q8TDV5 whole entry, looked up): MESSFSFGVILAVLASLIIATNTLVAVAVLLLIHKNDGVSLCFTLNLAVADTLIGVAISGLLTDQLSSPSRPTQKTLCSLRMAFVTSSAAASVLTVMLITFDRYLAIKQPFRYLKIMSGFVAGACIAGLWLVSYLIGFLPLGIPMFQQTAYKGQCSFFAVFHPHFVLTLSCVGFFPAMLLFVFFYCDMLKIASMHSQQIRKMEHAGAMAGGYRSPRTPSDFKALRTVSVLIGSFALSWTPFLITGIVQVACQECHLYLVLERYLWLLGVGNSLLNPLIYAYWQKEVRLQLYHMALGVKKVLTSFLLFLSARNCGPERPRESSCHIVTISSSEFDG
Large screens that a line does not name were inactive (follow-up assays come after a bar, where shown). Shown are actives, neighbours in structure and some others; about 3.4% of the full set was active somewhere.

CC1=C(C(=O)Nc2ccccc2C)C(c2ccccc2)C(C#N)=C(SCC(=O)Nc2cc(C)ccc2C)N1 (stereo unspecified)	GPR151 ag 12 | GPR151 confirm inactive | GPR119 counter inactive
COc1ccc(OCC(=O)N/N=C/c2ccc3c(c2)OCO3)c(Br)c1	none
Cc1ccc(NCCNC(=O)/C=C/c2ccco2)nn1	none
Cc1ccccc1C(=O)Nc1ccc(S(=O)(=O)N2CCN(C)CC2)cc1	GPR151 ag 6.7 | GPR151 confirm inactive | GPR119 counter inactive
COc1ccc(OC)c(CN2CCc3nnc(CCNC(=O)c4cccnc4)n3CC2)c1	none
O=C1CCCC2=C1C(c1cccc(Br)c1)Nc1ccccc1N2 (stereo unspecified)	none
CONC(=O)Nc1ccccc1[N+](=O)[O-]	none
C=CCN1C(=O)/C(=C/c2ccc(OCC(=O)O)cc2)S/C1=N/c1nccs1	GPR151 ag 7.0 | GPR151 confirm inactive | GPR119 counter inactive
O=C(NCCCC1CCCC1)c1cc(COc2cccc3cnccc23)on1	GPR151 ag 5.2 | GPR151 confirm inactive | GPR119 counter inactive
CC(C)(C)NC(=O)NCC(c1ccsc1)N1CCCCCC1 (stereo unspecified)	none
CCCNC(=O)c1ccc2nc(N3CCc4ccccc4C3)sc2c1	none
CN1C(=O)/C(=N/OC(=O)c2ccccc2Cl)c2ccccc21	none
Cc1cc(Cl)c(S(N)(=O)=O)cc1OCC(=O)NC1CCCCC1	none
Cc1ccccc1COc1cccc2ccc(N3CCN(C(=O)c4ccco4)CC3)nc12	none
COc1cc2sc(=NC(=O)c3cccc(OC)c3OC)n(C)c2cc1OC	none
COc1ccc(Cn2c(CCC(=O)N3CCC(C(N)=O)CC3)nc3ncccc3c2=O)cc1	none
O=[N+]([O-])c1ccccc1/C=N/NS(=O)(=O)c1ccc(Cl)cc1	GPR151 ag 14 | GPR151 confirm inactive | GPR119 counter inactive
COc1cc2c(cc1C1NC(=S)NC(C)=C1C(=O)N(C)C)CCCC2 (stereo unspecified)	GPR151 ag 8.9 | GPR151 confirm inactive | GPR119 counter inactive
Cc1cccc(OCC(=O)Nc2cccc(C(=O)O)c2C)c1	GPR151 ag 6.0 | GPR151 confirm inactive | GPR119 counter inactive
CN1C(=O)c2cccc(NC(=O)c3ccc4ccccc4c3)c2C1=O	GPR151 ag 7.6 | GPR151 confirm inactive | GPR119 counter inactive
O=C(Nc1cccc2ccc(-n3ccnc3)nc12)C1COc2ccccc2O1 (stereo unspecified)	none
CC(=O)NCC(=O)NCC1Cc2cc(-c3cnccn3)cc(Cl)c2O1 (stereo unspecified)	GPR151 ag 4.9 | GPR151 confirm inactive | GPR119 counter inactive
CCOc1ccc(Br)cc1S(=O)(=O)Nc1ccc(F)cc1F	none
O=c1c2nccnc2nc(SCc2cccc(F)c2)n1Cc1ccco1	GPR151 ag 11.8 | GPR151 confirm inactive | GPR119 counter inactive
O=C(COc1ccc(Br)cc1)Nc1ccc2oc(=O)ccc2c1	none
CCOC(=O)c1ccc(NC(=O)c2sc(NC(=O)COc3ccc(Cl)cc3)c(C(=O)OCC)c2C)cc1	none
COc1cc2[nH]c(=O)n(CCCC(=O)NCc3ccccc3Cl)c(=O)c2cc1OC	GPR151 ag 6.8 | GPR151 confirm inactive | GPR119 counter inactive
O=C(Nc1cccc(F)c1)c1ccc(Oc2ccccc2)cc1	none
Cc1cccc(NC(=O)CCC2CCN(C(=O)Cc3ccsc3)CC2)c1	GPR151 ag 5.2 | GPR151 confirm inactive | GPR119 counter inactive
COC(=O)N/N=C\c1c(C)nn(-c2ccccc2)c1Cl	none
COC(=O)C(NS(=O)(=O)c1ccc([N+](=O)[O-])cc1)c1ccccc1 (stereo unspecified)	GPR151 ag 9.3 | GPR151 confirm inactive | GPR119 counter inactive
COc1cc2c(c(OC)c1)C(c1cc(OC)c(OC)cc1Br)CC(=O)N2 (stereo unspecified)	GPR151 ag 5.1 | GPR151 confirm inactive | GPR119 counter inactive
O=S(=O)(Cc1ccccc1)N1CCCC(N2CCOCC2)C1 (stereo unspecified)	GPR151 ag 20 | GPR151 confirm inactive | GPR119 counter inactive
